Screens (PubChem BioAssay)
Compounds with a hit are over-represented: about 4.5% of the library has one in this group of screens.
TPT1 inhibitor: Candida albicans TPT1 enzyme inhibitors, primary screen, biochemical, fluorescence polarization; tRNA 2'-phosphotransferase TPT1 (Candida albicans SC5314); recombinant caTPT1, FP RNA substrate dephosphorylation; inhibition, % at 5 µM; 300,000 compounds, 0.81% hits; AID 1962, 2009;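 active means inhibition above the mean of all tested compounds plus 3 SD, set per screening campaign, cut at about 24% in these data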;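 further: plate controls were DMSO alone for no effect and ferristatin control at 100 nM for full effect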
Rpn11 inh: Rpn11 (PSMD14) deubiquitinase inhibitors, primary screen, biochemical, fluorescence polarization, uHTS. human 26S proteasome, Ub4-pepOG fluorescence polarization; 20S core pre-blocked with epoxomicin. 26S proteasome non-ATPase regulatory subunit 14 (Homo sapiens), O00487. 360,000 compounds, 0.59% hits. inhibition, % at 20 µM;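 active means inhibition at 20 µM, scaled to each plate's controls, above about 33%, limit read from the data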
Target sequence (O00487 whole entry, looked up): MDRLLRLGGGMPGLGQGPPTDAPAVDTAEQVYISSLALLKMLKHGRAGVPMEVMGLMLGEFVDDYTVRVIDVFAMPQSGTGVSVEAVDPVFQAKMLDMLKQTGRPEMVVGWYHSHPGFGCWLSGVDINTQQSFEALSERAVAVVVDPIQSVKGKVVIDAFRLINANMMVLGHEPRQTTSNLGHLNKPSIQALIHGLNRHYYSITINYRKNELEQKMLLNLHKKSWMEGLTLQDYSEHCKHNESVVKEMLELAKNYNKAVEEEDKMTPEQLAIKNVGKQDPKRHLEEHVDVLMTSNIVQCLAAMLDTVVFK
EBNA-1 inh: EBNA-1 DNA-binding inhibitors, primary screen, biochemical, fluorescence polarization | inhibition, % at 14.8 µM | 300,000 compounds, 0.34% hits | AID 1950, 2009; in the data active means inhibition above about 28%
ZTA counter: counter-screen for EBNA-1 inhibitors: inhibitors of Epstein-Barr virus ZTA; inhibition, % at 11 µM; P03206; AID 2234; ZTA-DNA binding, fluorescence polarization; 320,000 compounds, 0.15% hits; in the data active means inhibition above about 33%
Target sequence (P03206 whole entry, looked up): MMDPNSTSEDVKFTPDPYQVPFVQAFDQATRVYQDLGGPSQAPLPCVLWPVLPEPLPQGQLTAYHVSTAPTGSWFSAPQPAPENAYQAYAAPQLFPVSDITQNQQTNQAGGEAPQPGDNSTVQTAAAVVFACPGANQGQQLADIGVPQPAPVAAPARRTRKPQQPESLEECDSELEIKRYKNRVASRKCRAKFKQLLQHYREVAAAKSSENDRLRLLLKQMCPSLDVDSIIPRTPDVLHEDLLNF
dFosB activator: activators of delta FosB homodimer, primary screen, biochemical, fluorescence polarization, TAMRA-CDK5 oligo, single point; Protein FosB (Mus musculus), P13346; purified delta FosB; percent of positive-control signal above neutral wells; activation, % at 25 µM; 340,000 compounds, 0.99% hits; AID 493131, 2011;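 active means mean activation above about 17%, with every replicate also reaching it, limit read from the data, passing the limit was not always enough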
NR3A LBD binder: binders of NR3A ligand-binding domain, primary screen, biophysical, differential scanning fluorimetry, uHTS | Glutamate receptor ionotropic, NMDA 3A (GRIN3A) ligand-binding domain | NR3A LBD differential scanning fluorimetry, Tm shift; 0% = protein alone, 100% = glycine-bound protein | Tm shift relative to glycine control, % at 25 µM | 340,000 compounds, 2.5% hits | AID 1259313, 2017;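 active means melting temperature shift of at least 10% of the positive control shift, at one fixed dose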
Starred values were filed as active, the others as inactive; x = no result shown.

SMILES	TPT1 inhibitor	Rpn11 inh	EBNA-1 inh	ZTA counter	dFosB activator	NR3A LBD binder
COc1ccc(NC(=S)N(CCC(C)C)C2CCN(C(C)C)CC2)cc1Cl	-2.9	-11.8	-16.0	2.3	-2.9	19.2*
Cc1ccc(NS(=O)(=O)c2ccc(NC(=O)C(C)Sc3ccc(Cl)cc3)cc2)c(C)c1 (stereo unspecified)	-4.0	3.8	-13.4	-3.5	6.5	13.4*
COc1ccc(NC(=O)COC(=O)CCCOc2ccc(Cl)cc2Cl)cc1Cl	1.5	-2.7	-8.7	-13.4	-11.7	30.9*
O=C(Nc1nc(-c2ccc(S(=O)(=O)N3CCOCC3)cc2)cs1)c1ccccc1	6.3	2.6	3.1	6.4	-1.0	-2.9
O=C(CCCN1C(=O)/C(=C/c2cccc(Br)c2)SC1=S)Nc1cccnc1	-3.2	3.1	-0.5	0.1	21.9*	-2.7
CCCCCc1ccc(-c2cn(CCCOCc3ccccc3)nn2)cc1	2.6	-0.4	-7.8	-4.5	0.1	-8.6
CCCCOC(=O)c1c(C)oc2ccc(NS(=O)(=O)c3ccc4c5c(cccc35)C(=O)N4)cc12	-1.5	2.5	1.9	-6.3	-10.2	15.2*
CCN1C2=NCCCN2c2ccccc21	0.5	-0.1	-1.1	2.8	-2.2	11.0*
COC(=O)c1cc(NC(=O)COC(=O)CCc2c[nH]c3ccccc23)cc(C(=O)OC)c1	x	-1.5	x	x	10.2	10.7*
O=C(N/N=C/c1ccccc1[N+](=O)[O-])c1ccc2nc[nH]c2c1	-1.7	-2.6	-9.9	-23.5	1.4	1.3
O=c1c2ccccc2on1-c1ccccc1	x	3.0	x	x	x	x
O=C1OCCN1C(=O)[C@H]1[C@H](c2ccc(Cl)cc2)C(c2cccc(Cl)c2)=NN1c1ccccc1	-0.3	6.7	3.5	3.7	0.0	17.0*
COc1ccc(/C=N/NC(=O)c2ccc(Br)cc2)cc1Cn1cc(Cl)cn1	-3.7	-3.4	31.6*	7.1	5.4	1.6
O=C1CC(N2C(=O)/C(=C/C=C/c3ccccc3)SC2=S)C(=O)N1c1ccccc1 (stereo unspecified)	78.0*	x	-11.5	-6.7	-10.8	1.3
CCCNc1c(NS(=O)(=O)c2ccc(C)c(C)c2)c(=O)oc2ccccc12	0.9	-1.2	-0.2	2.5	2.5	3.3
CCOC(=O)C1C2C=CC(CC2)N1c1ccccc1 (stereo unspecified)	-2.7	2.1	1.7	-0.8	-2.5	-3.5
CCOC(=O)/C(=N\Nc1ccc(C(C)=O)cc1)c1csc(Nc2ccccc2)n1	15.6	x	-6.8	-4.3	-1.1	14.9*
Cc1noc2ncnc(Sc3ccc(Cl)cc3)c12	9.5	-1.9	-0.8	-1.2	-0.5	10.0*
COc1ccc(C2CC(c3ccccc3)=NN2c2ccc(S(N)(=O)=O)cc2)cc1 (stereo unspecified)	0.9	-2.7	-3.0	9.0	-16.6	-0.7
CCN(CC)C(=O)c1ccc(Cc2cn(C)c3ccccc23)nc1	x	-3.1	x	x	x	x
COc1ccc(C)cc1NS(=O)(=O)c1ccc(NS(=O)(=O)c2ccc(NC(C)=O)cc2)cc1	-1.9	-3.9	-15.9	-9.3	-8.6	-0.4
COc1ccc(NS(=O)(=O)c2ccc(N3CCCC3)c(NC(=S)Nc3ccc(SC(F)F)cc3)c2)cc1	-1.7	2.2	3.7	2.9	2.9	11.8*
Cc1ccccc1OCc1nc(-c2ccc(Br)o2)no1	-1.9	-2.1	9.0	6.9	-3.7	15.5*
CC(OC(=O)CCc1nc2ccccc2c(=O)[nH]1)C(=O)NC1CCCC1 (stereo unspecified)	-2.2	1.6	9.1	-0.1	-6.5	-2.9
COc1ccc(NC(=O)Nc2ccc(F)c(F)c2)c(OC)c1	-1.6	0.3	3.6	0.4	0.2	21.9*
SMILES	TPT1 inhibitor	Rpn11 inh	EBNA-1 inh	ZTA counter	dFosB activator	NR3A LBD binder
C/C(=N\NC(=O)CSCc1ccccc1Br)c1cccc([N+](=O)[O-])c1	-1.0	-6.2	-2.9	10.4	-2.6	21.8*
COc1ccc(N2CSC3=C(C#N)C(c4cccs4)CC(=O)N3C2)cc1 (stereo unspecified)	6.4	2.9	5.5	-4.7	4.6	18.6*
COc1ccc(S(=O)(=O)Nc2cc(C)ccc2OC)cc1C	-0.3	1.3	-0.1	-6.2	-11.4	12.3*
O=C(NCCNC(=O)c1cc(Cl)ccc1Cl)c1ccco1	0.5	7.0	1.5	-3.1	-4.6	-0.1
CN(C)S(=O)(=O)c1ccc(NC(=O)c2ccc3ncsc3c2)cc1	3.4	x	6.7	4.4	x	16.8*
CC(C)c1c(C(=O)N/N=C/c2ccc3c(c2)OCO3)nnn1-c1nonc1N	-2.8	-0.7	-5.4	-4.1	4.0	27.6*
COc1cc(/C=N/NC(=O)c2sc(N)c(C#N)c2C)cc(Br)c1O	3.6	9.3	7.0	4.8	1.3	15.9*
CCOC(=O)c1c(C)oc2ccc(O)c(CN(C)C)c12	-0.7	0.8	8.0	-11.6	-5.4	0.3
CCOC(=O)c1cc2cc(OC)ccc2[nH]1	3.9	-2.5	5.7	5.0	11.9	11.0*
N#CCN(C(=O)COC(=O)CCCNC(=O)c1ccc(Cl)cc1)c1ccccc1	x	-4.4	x	9.0	-5.6	-0.8
C[C@@H]1CN([C@@H](C)CO)C(=O)c2cc(NC(=O)Nc3ccc(F)cc3)ccc2O[C@@H]1CN(C)Cc1ccc(Oc2ccccc2)cc1	x	9.0	x	x	-12.0	11.6*
CC1CC(C)(C)CC2(C1)NC(=O)N(CC(=O)OCC(=O)Nc1cc(S(=O)(=O)N3CCCCC3)ccc1Cl)C2=O (stereo unspecified)	x	-0.7	x	x	-3.0	1.9
Nc1c(C(=O)Nc2ccc3c(c2)OCCO3)nnn1Cc1ccc(Cl)cc1	-2.6	-5.5	11.7	13.9	-5.3	3.8
